Screening data: PubChem, National Center for Advancing Translational Sciences (NCATS)
D2 antag – antagonizes the human D2 dopamine receptor; P14416; AID 485344; actives 2% (n = 340,000); HEK293 TREx D2 cells, calcium flux, dopamine EC80; inhibition, % at 10 µM; in the data active = inhibition above about 30%; inactive = below that, where a call was filed; note: 0% is about no effect
Target sequence (P14416 whole entry, looked up): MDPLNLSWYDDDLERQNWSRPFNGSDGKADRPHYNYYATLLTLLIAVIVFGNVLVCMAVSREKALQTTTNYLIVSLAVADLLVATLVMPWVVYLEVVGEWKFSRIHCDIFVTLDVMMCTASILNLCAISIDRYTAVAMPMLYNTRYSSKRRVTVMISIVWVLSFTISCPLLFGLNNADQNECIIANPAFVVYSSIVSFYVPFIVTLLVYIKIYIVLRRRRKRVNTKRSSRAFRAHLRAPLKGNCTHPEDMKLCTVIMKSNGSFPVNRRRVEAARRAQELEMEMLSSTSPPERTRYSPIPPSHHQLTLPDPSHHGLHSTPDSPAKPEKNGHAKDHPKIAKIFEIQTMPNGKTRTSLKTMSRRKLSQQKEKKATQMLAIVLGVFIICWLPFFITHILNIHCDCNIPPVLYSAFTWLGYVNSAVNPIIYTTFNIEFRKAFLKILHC
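Calcium flux kinetic readout in an inducible HEK293 TREx D2 line plated overnight at 30 C. After 180 s compound exposure, an EC80 dopamine challenge follows with another 180 s kinetic read to detect antagonism.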
D2 PAM-1 – human D2 receptor positive allosteric modulation; DiscoveRx D2 beta-arrestin cells, luminescence, 90 min; 100% = 57 uM dopamine signal; actives 0.23% (n = 360,000); potentiation, % (no concentration beside the values); P14416; in the data active = potentiation above about 50%; inconclusive = mostly about 30% to 49%
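PathHunter beta-arrestin assay in DiscoveRx D2 cells. Compounds were added with an EC20 of dopamine (50 nM final) for 90 min at 37 deg C. Luminescence was read 1 h after detection reagent, with 57 uM dopamine as the EC100 control.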
D2 PAM-2 – positively modulates the human D2 dopamine receptor allosterically. P14416. HEK293 T-REx D2, calcium flux, EC20 dopamine potentiation. potentiation, % at 10 µM. actives 0.34% (n = 340,000);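 active = potentiation over 3 SD above the plate norm, cut at about 30% in these data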; note: 0% is about no effect
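Primary screen. Calcium kinetics in induced HEK293 T-REx D2 cells: compound pre-addition 180 s, EC20 dopamine, 180 s more.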
D2 ag-1 – activates the human D2 dopamine receptor; P14416; AID 485358; HEK293 T-REx D2 cells, calcium flux agonist mode; activation, % at 2 µM; actives 0.53% (n = 340,000);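 active = activation over 3 SD above normal in the single-dose calcium agonist read, cut at about 30% in these data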; note: 0% is about no effect
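Agonism is scored from calcium flux in a force-coupled, inducible HEK293 cell line expressing D2, read kinetically for 180 s after compound addition against dopamine controls.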
D2 ag-2 – agonists of human D2 dopamine receptor (beta-arrestin); P14416; activation, % (test concentration not listed); DiscoveRx PathHunter D2 beta-arrestin, luminescence, 90 min; 100% = 57 uM dopamine signal; actives 0.084% (n = 360,000); in the data active = activation above about 40%; inconclusive = between about 15% and that limit
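DiscoveRx PathHunter D2 beta-arrestin cells (2,100/well) attached overnight, then compound-stimulated 90 min at 37 C in HBSS/10 mM HEPES/0.1% Tween-20 buffer; beta-galactosidase complementation read by luminescence after 1 h at ambient temperature. Dopamine 57 uM final (EC100) as control.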
D3 ag – confirmation of human D3 dopamine receptor agonists, beta-arrestin | shares compounds with D2 ag-1 | Potency, µM (titrated, usually from 76.9 µM), inactives show at the top dose activation, actives largely listed as activators | AID 720506 | DiscoveRx D3 beta-arrestin cells, luminescence, 90 min | actives 4% (n = 2,300);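 note: potency is the fitted concentration of half-maximal effect; 100% = dopamine control response; nearly all actives have a fitted effect of over 70% in size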
D2 ag-3 – counter-screen for D3 agonists: human D2 dopamine receptor agonism; AID 720507; actives 5.9% (n = 2,300); Potency, µM (doses to about 76.9 µM), inactives show top-dose activation, hits mostly activators; DiscoveRx PathHunter D2 beta-arrestin, luminescence, 90 min; response scale: percent relative to full dopamine signal; shares compounds with D2 ag-1; note: potency is the fitted concentration of half-maximal effect; % of control where 0% means no effect; nearly all actives have a fitted effect of over 70% in size
The depositor's hits bear a star; ? = inconclusive; / = no result given. Rows were chosen to be rich in hits. Some 2.4% of all compounds tested hit in one or more screens of this group. Unless noted, calls come from the whole dose curve; as a rule, active = well fitted activation curve with a large enough effect; inconclusive = small, poorly fitted or top-dose-only effect; inactive = flat fitted curve, though single readings scatter.

SMILES	D2 antag	D2 PAM-1	D2 PAM-2	D2 ag-1	D2 ag-2	D3 ag	D2 ag-3
O=C(Nc1cccc2ccccc12)N1CC=C(c2ccccc2)CC1	-8	-2	-20	34*	-1	?	19%
CC(=O)c1cc2c(O)c(O)ccc2o1	2	13	-7	1	7	?	8%
COC(=O)c1ccccc1NC(=O)CSc1nnc(-c2cccnc2)o1	7	-10	/	-3	-3	/	/
O=C(CCN1CCN(c2ccccc2F)CC1)Nc1ccc2c(c1)OCO2	86*	3	-19	80*	?	?	?
N#Cc1c(/N=C/c2ccc(-c3ccccc3C(=O)O)o2)sc2c1CCCC2	-13	14	-11	66*	14	?	?
COc1ccc(CCNC(=O)c2cc(C3CC3)on2)cc1OC	-4	-3	-1	0	-4	-10%	0%
OC(CN1CCN(c2ccccc2)CC1)c1c[nH]c2ccccc12 (centres undefined)	54*	-11	-24	30	-1	6%	8%
COc1ccc(OC)c(CCNC(=O)CCCn2c(=O)c3cccn3c3ccccc32)c1	/	/	-10	1	/	/	/
COc1cccc(-n2cc(CNCc3c(C(=O)N(C)C)nc4ccc(Cl)cn34)cn2)c1	/	-22	-21	/	-3	10%	0%
COc1ccccc1C(CNC(=O)c1ccc(-c2ccccc2Cl)o1)N1CCCC1 (centres undefined)	11	-69	-20	1	-2	/	/
O=C(Cc1ccc(Cl)cc1)Nc1ccc2oc(=O)ccc2c1	12	-3	4	-2	-2	/	/
COc1ccc(CN2CCN(Cc3cc4ccccc4o3)CC2CCO)cc1C (centres undefined)	25	-19	-17	66*	?	-1%	13%
CCOC(=O)N1CCN(C2OC(=O)c3ccccc32)CC1 (centres undefined)	-3	-13	14	1	0	/	/
COc1ccc(NC(=O)C(=O)NCCc2csc3nc(-c4ccccc4C)nn23)cc1	/	/	17	0	/	/	/
c1ccc(COc2ccc(CN3CCN(c4ccccn4)CC3)cc2)cc1	75*	18	-23	77*	47*	?	11µM*
NCCCn1cnc2ccccc21	3	-1	/	1	-5	-2%	1%
Cc1ccc(CNS(=O)(=O)c2cc3c(cc2Cl)NC(=O)CO3)o1	/	/	12	-1	/	/	/
Cc1ccc(C(=O)NCC(=O)NCC(=O)OCC(=O)c2ccc(F)cc2)cc1	6	-5	-20	49*	0	-6%	-5%
CC1(c2ccccc2Cl)NC(=O)N(CC(=O)Nc2ccc(N3CCOCC3)cc2)C1=O (centres undefined)	/	0	/	/	0	/	/
COc1ccc(NCc2cc3cc4c(cc3n(CC(=O)Nc3ccc(F)cc3)c2=O)OCCO4)cc1	/	/	3	4	/	/	/
Cc1ccc(S(=O)(=O)NCC(c2ccc3c(c2)OCO3)N2CCN(c3ccccc3)CC2)cc1 (centres undefined)	67*	9	-27	64*	?	20%	?
Cn1cc(CN2CCN(c3ccc(Cl)cn3)CC2)c(-c2ccccc2F)n1	5	-18	-1	2	0	/	/
CCCCCNCc1cccn1C	10	-10	-14	0	-2	/	/
COc1ccc(NC(=O)CCN2CCN(c3ccccc3F)CC2)c(OC)c1	86*	13	-28	90*	49*	?	?
C=CC[C@]12CCc3ccccc3C1N(c1ccc(C(=O)OCC)cc1)C2=O (some centres undefined)	-11	-6	3	0	-3	-7%	-4%
SMILES	D2 antag	D2 PAM-1	D2 PAM-2	D2 ag-1	D2 ag-2	D3 ag	D2 ag-3
C1=CC2CC1CC2CN1CCN(c2ccccc2)CC1 (centres undefined)	77*	?	-28	76*	?	7%	?
CCc1cc(C(=O)NNC(=O)CCN2CCN(c3ccccc3)CC2)sc1C	66*	-22	-15	80*	4	?	?
COc1ccccc1C1NC(=O)NC(C)=C1C(=O)OCc1ccccc1 (centres undefined)	6	-2	6	1	8	/	/
CNC(C)C(=O)NC(C(=O)N1CCCC1C(=O)NNc1ccccc1)C(C)C (centres undefined)	-8	-10	-5	1	-4	-6%	-6%
O=C1C[C@@H]2c3c(cccc3CN1Cc1ccc(F)cc1)C[C@@H](O)[C@H]2O	-4	-7	5	1	-3	-5%	-3%
CCOC(=O)CNC(=O)Cn1cnc2c(nnn2-c2ccccc2)c1=O	-7	-3	14	0	1	/	/
COc1ccc2c(c1)[nH]c1c(=O)n(Cc3ccco3)cnc12	1	-4	-18	32*	-3	-7%	-3%
O=C(NCC(c1ccco1)N1CCN(c2ccccc2)CC1)C(=O)NC1CC1 (centres undefined)	20	?	1	13	13	?	?
CCCCn1c(N)c(N(CCC(C)C)C(=O)C2CC(=O)N(CCc3ccc(OC)c(OC)c3)C2)c(=O)[nH]c1=O (centres undefined)	9	4	6	0	-1	-1%	-4%
CCCCNC(=O)C(CC)(ONc1ccccc1C(F)(F)F)c1ccccc1 (centres undefined)	-10	-16	7	0	-3	-3%	9%
CC12CCC(C(=O)N(CCCCN3CCN(c4ccccn4)CC3)C1=O)C2(C)C (centres undefined)	84*	57*	-21	73*	73*	?	0.071µM*
COc1ccccc1OCC(=O)NC1CCSc2ccccc21 (centres undefined)	-8	0	-1	1	-6	-8%	4%
CC(C)c1cccc(C(C)C)c1OC(=O)[C@H]1OC(c2ccc(Br)cc2)=C[C@@H]1c1ccc(Br)cc1	1	7	8	1	5	14%	5%
Fc1ccccc1N1CCN(C2CCCN(Cc3ccccc3C(F)(F)F)C2)CC1 (centres undefined)	/	-4	-9	/	-2	3%	21%
O=C(C1CC(=O)N(c2ccc(F)cc2)C1)N1CCC(c2nc3ccccc3[nH]2)CC1 (centres undefined)	-13	-10	-20	0	1	/	/
